# From PubChem BioAssay (NCATS)
# Records with an inconclusive call do not appear. A call without a number means that no potency is given here. Calls of active or inactive are those of the source. Unless noted, calls come from the whole dose curve; as a rule, active = well fitted curve in the direction sought with a large enough effect; inconclusive = small, poorly fitted or top-dose-only effect, or another doubt; inactive = no such curve, though single readings can be large; an effect the other way counts as inactive or inconclusive.
# Experiments:
# [1] = target: Voltage-gated inwardly rectifying potassium channel KCNH2 (Homo sapiens) (UniProt Q12809); experiment: qHTS Assay for Small Molecule Inhibitors of the Human hERG Channel Activity (AID 588834); details: U2OS BacMam hERG, FluxOR thallium flux fluorescence; series mostly up to 46.1 µM;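 note: lower thallium flux fluorescence means stronger hERG block; nearly all actives have a fitted effect of over 50% in size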; note: potency is the fitted concentration of half-maximal effect
# Outline: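 U2OS cells BacMam-transduced with hERG, 2000 cells/well, compound ~10 min at 37 °C before stimulation buffer. FluxOR thallium flux fluorescence read kinetically on FDSS; decrease indicates block; AC50 from Hill fits.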
# [2] = target: Luciferin 4-monooxygenase (Photinus pyralis) (UniProt P08659); experiment: Biochemical firefly luciferase enzyme assay for NPC (AID 624030); note: nearly all actives have a fitted effect of over 70% in size; note: potency is the fitted concentration of half-maximal effect; details: purified P. pyralis luciferase, luminescence, 5 min; series mostly up to 58.6 µM
# Outline: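 Direct inhibition of firefly luciferase enzyme (10 nM final, 50 mM Tris Acetate) assessed by luminescence within 5 minutes. Percent activity scaled between DMSO and PTC124 positive control, with concentration-effect curves classified by fit quality and response.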
# [3] = S16 Schwann cell viability assay (CellTiter-Glo assay) (AID 624031); details: S16 rat Schwann cells viability, 24 h; series mostly up to 57.5 µM; note: nearly all actives have a fitted effect of over 70% in size; note: potency is the fitted concentration of half-maximal effect
# Outline: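 Cells were seeded at 500-750 per well in phenol red-free DMEM with 10% FBS and left overnight. Compounds or DMSO were pinned in, incubation ran 24 h at 37 °C/5% CO2, then CellTiter-Glo reagent was added and luminescence measured.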
# [4] = S16 Schwann cell PMP22 intronic element firefly luciferase assay (AID 624032); details: S16 rat Schwann cells, PMP22 element FLuc, 24 h; series mostly up to 57.5 µM; note: nearly all actives have a fitted effect of over 30% in size; note: potency is the fitted concentration of half-maximal effect
# Outline: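 Luciferase reporter of PMP22 intronic-element expression in stably transfected S16 rat Schwann cells, read by ONE-Glo luminescence after 24 h compound exposure at 37 C. Activity scaled between DMSO (0%) and positive-control PTC124; concentration-effect curves quality-classified.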
# [5] = S16 Schwann cell PMP22 intronic element beta-lactamase assay (AID 624044; calls by dose curve; note: nearly all actives have a fitted effect of over 15% in size; note: potency is the fitted concentration of half-maximal effect); details: S16 rat Schwann cells, PMP22 element beta-lactamase FRET, 24 h; series mostly up to 38.3 µM
# Outline: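 Rat S16 Schwann cells with beta-Lac driven by a PMP22 intronic element, compound-treated 24 h at 37 °C. LiveBLAzer FRET B/G read: 460 nm normalized to potassium clavulanate vs DMSO; 535 nm FRET as viability; concentration-effect curves classified.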
# [6] = target: Glutaminase kidney isoform, mitochondrial (Homo sapiens) (UniProt O94925); experiment: qHTS for Inhibitors of Glutaminase (GLS): LOPAC Validation (AID 624146); details: glutaminase enzyme activity inhibition; series mostly up to 46.1 µM;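 note: glutamate product detected by oxidase and peroxidase coupled Amplex red fluorescence gain; nearly all actives have a fitted effect of over 60% in size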
# Outline: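 Read-out is an Amplex red fluorescence increase coupled through glutamate oxidase and HRP, measured before and after 30 min room-temperature incubation. hKGA is in 45 mM KH2PO4 (pH 8.2) with 0.02% Tween-20; glutamine added as 1mM solution.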
# [7] = qHTS of Trypanosoma Brucei Inhibitors: LOPAC Validation (AID 624147); details: purified enzyme assay, luminescence, 45 min; series mostly up to 57.5 µM
# Outline: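 Quantitative HTS: titrated library compounds versus trypanosomal pyruvate kinase in TEA buffer (pH 7.2) containing KCl, MgCl2, BSA and Tween-20. Reactions were initiated with ADP, 130 uM final. Kinase-Glo Plus luminescence was read after 45 min at RT.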
# [8] = target: Glucagon-like peptide 1 receptor (Homo sapiens) (UniProt P43220); experiment: qHTS of GLP-1 Receptor Agonists: LOPAC Validation (AID 624148); details: GLP-1R agonist cell assay; series mostly up to 46.1 µM;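 note: luminescence from a luciferase reporter switched on by cAMP; higher luminescence signal means agonism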
# Outline: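 Agonism scored as increased luciferase luminescence driven by cAMP in HEK293 clones carrying GLP-1R. Cells settled 12 hours, received compound for 4-6 hr at 37 deg C, 5% CO2, and were read after 12 min detection reagent at RT.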
# [9] = qHTS of Nrf2 Activators: LOPAC Validation (AID 624149); details: Nrf2/ARE reporter cell assay; series mostly up to 46.1 µM
# Outline: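 AREc32_Fluc cells, 1000/well in OPTI-MEM with 5% FBS, grown overnight, then exposed to compounds for 24 hr at 37 deg C, 5% CO2. ARE-driven firefly luciferase read by Steady-Glo luminescence after 30 min at RT.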
# [10] = HTS Assay for Allosteric Antagonists of the Human D2 Dopamine Receptor: Hit Validation in HTRF (AID 624455); details: Cells stably expressing D1 dopamine receptor, inhibition mode; series mostly up to 46.1 µM;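 note: stable D1 dopamine receptor cell line scored for blocking the D1 response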
# Outline: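 Hit validation in cells stably expressing the D1 dopamine receptor, run in HTRF format. Compounds were tested for their ability to inhibit the D1-mediated response.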
# [11] = qHTS assay for small molecule disruptors of the mitochondrial membrane potential - 5 hr assay (AID 651755; calls by dose curve; note: potency is the fitted concentration of half-maximal effect; nearly all actives have a fitted effect of over 40% in size); details: JC-1-type ratio dye; series mostly up to 92.2 µM
# Outline: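 HepG2, 2,000 cells/well, overnight attach; cpd or DMSO 5 hr, 37C/5% CO2; Mito-MPS 30 min 37C; fluor 490/535 + 540/590 nm.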
# Sequence of Luciferin 4-monooxygenase (Photinus pyralis) (P08659 whole entry, looked up): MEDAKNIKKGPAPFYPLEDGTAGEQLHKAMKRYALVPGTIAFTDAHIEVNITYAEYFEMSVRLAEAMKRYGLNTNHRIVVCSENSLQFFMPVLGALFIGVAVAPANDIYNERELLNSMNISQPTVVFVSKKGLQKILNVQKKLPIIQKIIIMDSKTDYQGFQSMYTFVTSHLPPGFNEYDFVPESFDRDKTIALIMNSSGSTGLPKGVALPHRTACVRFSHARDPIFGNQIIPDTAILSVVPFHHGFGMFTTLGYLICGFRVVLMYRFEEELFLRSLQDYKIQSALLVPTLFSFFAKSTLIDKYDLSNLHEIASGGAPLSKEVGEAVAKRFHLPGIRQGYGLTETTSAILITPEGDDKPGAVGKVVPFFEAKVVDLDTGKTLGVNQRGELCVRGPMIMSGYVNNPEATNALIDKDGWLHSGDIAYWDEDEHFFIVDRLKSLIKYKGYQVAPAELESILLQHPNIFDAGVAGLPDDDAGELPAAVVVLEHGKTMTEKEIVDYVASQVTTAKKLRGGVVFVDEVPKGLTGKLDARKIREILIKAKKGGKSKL
# Sequence of Glucagon-like peptide 1 receptor (Homo sapiens) (P43220 whole entry, looked up): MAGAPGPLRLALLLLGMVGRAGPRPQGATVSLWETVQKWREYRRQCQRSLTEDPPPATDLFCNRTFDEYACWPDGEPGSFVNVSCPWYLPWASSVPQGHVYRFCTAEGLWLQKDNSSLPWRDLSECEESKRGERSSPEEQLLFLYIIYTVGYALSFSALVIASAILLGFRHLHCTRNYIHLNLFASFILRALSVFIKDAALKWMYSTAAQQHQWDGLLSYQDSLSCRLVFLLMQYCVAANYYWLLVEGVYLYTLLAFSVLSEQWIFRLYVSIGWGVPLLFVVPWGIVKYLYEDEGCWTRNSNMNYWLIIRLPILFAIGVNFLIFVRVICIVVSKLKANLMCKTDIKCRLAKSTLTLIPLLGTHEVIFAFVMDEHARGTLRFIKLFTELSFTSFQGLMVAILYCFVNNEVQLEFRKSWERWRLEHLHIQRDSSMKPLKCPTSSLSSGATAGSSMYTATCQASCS
# Sequence of Voltage-gated inwardly rectifying potassium channel KCNH2 (Homo sapiens) (Q12809 whole entry, looked up): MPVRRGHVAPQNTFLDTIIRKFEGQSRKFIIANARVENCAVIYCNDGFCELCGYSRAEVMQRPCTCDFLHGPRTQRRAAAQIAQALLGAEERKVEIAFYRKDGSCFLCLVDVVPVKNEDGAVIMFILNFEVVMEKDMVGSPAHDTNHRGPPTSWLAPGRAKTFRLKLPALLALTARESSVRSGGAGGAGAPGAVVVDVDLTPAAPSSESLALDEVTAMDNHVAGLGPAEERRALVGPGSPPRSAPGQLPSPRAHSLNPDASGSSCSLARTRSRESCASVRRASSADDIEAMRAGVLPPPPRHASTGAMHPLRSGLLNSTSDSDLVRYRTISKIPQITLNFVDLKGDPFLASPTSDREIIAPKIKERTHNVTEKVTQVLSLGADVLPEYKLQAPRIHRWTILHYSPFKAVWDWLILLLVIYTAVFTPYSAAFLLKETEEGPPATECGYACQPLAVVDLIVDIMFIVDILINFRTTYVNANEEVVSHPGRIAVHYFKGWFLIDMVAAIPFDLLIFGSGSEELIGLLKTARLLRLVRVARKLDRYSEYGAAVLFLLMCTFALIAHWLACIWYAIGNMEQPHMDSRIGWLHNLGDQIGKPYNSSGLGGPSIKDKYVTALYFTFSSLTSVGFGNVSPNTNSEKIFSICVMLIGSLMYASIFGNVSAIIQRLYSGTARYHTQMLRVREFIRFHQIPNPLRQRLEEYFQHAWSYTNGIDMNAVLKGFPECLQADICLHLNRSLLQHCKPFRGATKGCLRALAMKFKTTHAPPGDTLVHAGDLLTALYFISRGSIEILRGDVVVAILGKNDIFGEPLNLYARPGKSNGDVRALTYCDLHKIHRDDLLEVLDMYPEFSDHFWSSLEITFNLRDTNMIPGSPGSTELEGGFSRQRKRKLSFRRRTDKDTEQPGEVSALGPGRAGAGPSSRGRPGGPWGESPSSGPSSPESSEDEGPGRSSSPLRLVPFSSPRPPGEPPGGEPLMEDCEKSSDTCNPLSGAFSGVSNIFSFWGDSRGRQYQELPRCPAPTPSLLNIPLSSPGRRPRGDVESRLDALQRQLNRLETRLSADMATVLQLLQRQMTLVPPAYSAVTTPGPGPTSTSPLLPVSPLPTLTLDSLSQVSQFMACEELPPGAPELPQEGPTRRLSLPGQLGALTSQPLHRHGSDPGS
# Sequence of Glutaminase kidney isoform, mitochondrial (Homo sapiens) (O94925 whole entry, looked up, canonical isoform): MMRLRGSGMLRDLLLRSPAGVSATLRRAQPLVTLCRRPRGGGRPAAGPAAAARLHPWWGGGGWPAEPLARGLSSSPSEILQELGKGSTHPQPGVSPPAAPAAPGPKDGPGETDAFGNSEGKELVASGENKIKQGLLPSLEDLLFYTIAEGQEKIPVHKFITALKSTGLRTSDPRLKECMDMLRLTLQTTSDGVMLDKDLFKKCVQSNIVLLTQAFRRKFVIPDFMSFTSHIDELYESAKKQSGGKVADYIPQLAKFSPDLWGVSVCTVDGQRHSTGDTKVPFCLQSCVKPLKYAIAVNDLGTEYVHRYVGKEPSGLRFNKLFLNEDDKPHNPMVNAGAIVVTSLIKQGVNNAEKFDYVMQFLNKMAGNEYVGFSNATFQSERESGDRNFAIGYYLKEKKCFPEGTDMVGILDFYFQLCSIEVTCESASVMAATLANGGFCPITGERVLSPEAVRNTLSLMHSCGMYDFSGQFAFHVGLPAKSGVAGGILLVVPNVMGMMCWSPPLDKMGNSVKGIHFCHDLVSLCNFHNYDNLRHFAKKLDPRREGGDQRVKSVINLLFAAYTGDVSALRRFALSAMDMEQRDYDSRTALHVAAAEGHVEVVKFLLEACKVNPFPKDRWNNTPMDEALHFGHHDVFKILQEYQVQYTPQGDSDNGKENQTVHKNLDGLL
smiles,measurement,setting,value
CC(C)(O)C1C2OC(=O)C1C1(O)CC3OC34C(=O)OC2C14C (stereo unspecified),Potency,[1],inactive
same,Potency,[2],inactive
same,Potency,[3],inactive
same,Potency,[4],inactive
same,Potency,[5],inactive
O=S(=O)(O)c1cc(O)ccc1O,Potency,[1],inactive
same,Potency,[2],inactive
same,Potency,[3],inactive
same,Potency,[4],inactive
same,Potency,[5],inactive
CCC1C(C)=NN=C(c2ccc(OC)c(OC)c2)c2cc(OC)c(OC)cc21 (stereo unspecified),Potency,[1],inactive
same,Potency,[2],inactive
same,Potency,[3],inactive
same,Potency,[4],7.21 µM (active)
same,Potency,[5],inactive
CCC1(CC)C(=O)NC(=O)N(C)C1=O,Potency,[1],inactive
same,Potency,[2],inactive
same,Potency,[3],inactive
same,Potency,[4],inactive
same,Potency,[5],inactive
CCC1(c2ccccc2)C(=O)NC(=O)NC1=O,Potency,[1],inactive
same,Potency,[2],inactive
same,Potency,[3],inactive
same,Potency,[4],inactive
same,Potency,[5],inactive
c1csc(C2(N3CCCCC3)CCCCC2)c1,Potency,[1],inactive
same,Potency,[2],inactive
same,Potency,[3],inactive
same,Potency,[4],inactive
same,Potency,[5],inactive
O=P(O)(O)C(Cl)(Cl)P(=O)(O)O,Potency,[1],inactive
same,Potency,[2],inactive
same,Potency,[3],inactive
same,Potency,[4],inactive
same,Potency,[5],inactive
CNC(=O)Oc1ccccc1C(=O)Nc1ccccc1,Potency,[1],inactive
same,Potency,[2],14.4 µM (active)
same,Potency,[3],inactive
same,Potency,[4],inactive
same,Potency,[5],inactive
CCCCCCCCCC(=O)O[C@H]1CC[C@H]2[C@@H]3CCC4=CC(=O)CC[C@]4(C)[C@H]3CC[C@]12C,Potency,[1],inactive
same,Potency,[2],inactive
same,Potency,[3],inactive
same,Potency,[5],inactive
Cn1sc(Cl)cc1=O,Potency,[1],inactive
same,Potency,[2],inactive
same,Potency,[3],inactive
same,Potency,[4],inactive
same,Potency,[5],inactive
COc1ccc(OC)c(C(O)C(C)N)c1 (stereo unspecified),Potency,[1],inactive
same,Potency,[2],inactive
same,Potency,[3],inactive
same,Potency,[4],inactive
same,Potency,[6],inactive
same,Potency,[7],inactive
same,outcome,[8],inactive
same,Potency,[9],inactive
O=C(NC(=O)c1c(F)cccc1F)Nc1ccc(Cl)c(Oc2ncc(C(F)(F)F)cc2Cl)c1,Potency,[1],inactive
same,Potency,[2],inactive
same,Potency,[3],inactive
same,Potency,[4],inactive
same,Potency,[5],inactive
CN1C2CCC1CC(OC(c1ccccc1)c1ccc(Cl)cc1)C2 (stereo unspecified),Potency,[1],0.501 µM (active)
same,Potency,[2],inactive
same,Potency,[3],20.3 µM (active)
same,Potency,[4],25.6 µM (active)
same,Potency,[5],inactive
O=C1CC[C@@]2(O)C3Cc4ccc(O)c5c4C2(CCN3CC2CC2)[C@H]1O5 (stereo partly specified),Potency,[1],11.2 µM (active)
same,Potency,[2],inactive
same,Potency,[3],inactive
same,Potency,[4],inactive
same,Potency,[5],inactive
same,outcome,[8],inactive
same,Potency,[9],inactive
same,Potency,[10],inactive
CCCC(C)(COC(N)=O)COC(=O)NC1CC1 (stereo unspecified),Potency,[1],inactive
same,Potency,[2],inactive
same,Potency,[3],inactive
same,Potency,[4],inactive
same,Potency,[5],inactive
CC[N+](C)(CC)CCOC(=O)C(O)(c1ccccc1)c1ccccc1,Potency,[1],inactive
same,Potency,[2],inactive
same,Potency,[3],inactive
same,Potency,[5],inactive
Clc1ccc(Cl)cc1,Potency,[1],inactive
same,Potency,[2],inactive
same,Potency,[3],inactive
same,Potency,[4],inactive
same,Potency,[5],inactive
CC(Cc1ccccc1)NC=O (stereo unspecified),Potency,[1],inactive
same,Potency,[2],inactive
same,Potency,[3],inactive
same,Potency,[4],inactive
CN1CCCC(=C(c2cccs2)c2cccs2)C1,Potency,[1],8.91 µM (active)
same,Potency,[2],inactive
same,Potency,[3],inactive
same,Potency,[4],inactive
same,Potency,[5],inactive
CCC1(C)CC(=O)NC(=O)C1,Potency,[1],inactive
same,Potency,[2],inactive
same,Potency,[3],inactive
same,Potency,[4],inactive
same,Potency,[5],inactive
CC(N)Cc1ccc(O)cc1 (stereo unspecified),Potency,[1],inactive
same,Potency,[2],inactive
same,Potency,[3],inactive
same,Potency,[4],9.07 µM (active)
same,Potency,[5],inactive
CC(=O)OC1CN2CCC1CC2 (stereo unspecified),Potency,[1],inactive
same,Potency,[2],inactive
same,Potency,[3],inactive
same,Potency,[5],inactive
C[N+]1(C)CCCCC1COC(=O)C(O)(c1ccccc1)c1ccccc1 (stereo unspecified),Potency,[1],inactive
same,Potency,[2],inactive
same,Potency,[3],inactive
same,Potency,[4],inactive
same,Potency,[5],inactive
FC(F)OC(F)(F)C(F)Cl (stereo unspecified),Potency,[1],inactive
same,Potency,[2],inactive
same,Potency,[3],inactive
same,Potency,[4],inactive
same,Potency,[5],inactive
CCCC(=O)OC(C(Cl)(Cl)Cl)P(=O)(OC)OC (stereo unspecified),Potency,[1],inactive
same,Potency,[2],inactive
same,Potency,[3],inactive
same,Potency,[4],inactive
same,Potency,[5],inactive
CNC(C)C(O)c1ccc(O)cc1 (stereo unspecified),Potency,[1],inactive
same,Potency,[2],inactive
same,Potency,[3],inactive
same,Potency,[4],2.28 µM (active)
same,Potency,[5],inactive
Oc1cccc[c]1[Hg][Cl],Potency,[1],20 µM (active)
same,Potency,[2],10.2 µM (active)
same,Potency,[3],1.28 µM (active)
same,Potency,[4],0.642 µM (active)
same,Potency,[5],4.46 µM (active)
[N-]=[N+]=CC(=O)OCC(N)C(=O)O (stereo unspecified),Potency,[1],inactive
same,Potency,[2],inactive
same,Potency,[3],inactive
same,Potency,[4],inactive
same,Potency,[5],inactive
CNC1(c2ccccc2Cl)CCCCC1=O (stereo unspecified),Potency,[1],inactive
same,Potency,[2],inactive
same,Potency,[3],inactive
same,Potency,[4],inactive
same,Potency,[5],inactive
CC1(C(=O)O)C2CCC(O2)C1(C)C(=O)O (stereo unspecified),Potency,[1],inactive
same,Potency,[6],inactive
same,Potency,[7],inactive
same,outcome,[8],inactive
same,Potency,[9],inactive
same,Potency,[10],inactive
CN1[C@@H]2CC[C@H]1CC(OC1c3ccccc3CCc3ccccc31)C2 (stereo partly specified),Potency,[1],8.91 µM (active)
same,Potency,[2],inactive
same,Potency,[4],inactive
same,Potency,[5],inactive
C[C@H]1CC[C@@H]2[C@@H](C)[C@H]3[C@H](C[C@H]4[C@@H]5CC=C6CC(O[C@@H]7O[C@H](CO)[C@H](O)[C@H](O[C@@H]8O[C@H](CO)[C@@H](O)[C@H](O)[C@H]8O)[C@H]7O[C@H]7O[C@@H](C)[C@H](O)[C@@H](O)[C@H]7O)CC[C@]6(C)[C@H]5CC[C@]34C)N2C1 (stereo partly specified),Potency,[1],inactive
same,Potency,[2],inactive
same,Potency,[4],28.7 µM (active)
same,Potency,[11],33.5 µM (active)
